Pf growth 48h – inhibits P. falciparum growth in the first generation, 48 h; P. falciparum luciferase growth in erythrocytes, 48 h; Potency, µM (highest dose often 28.7 µM), without a hit: top-dose activity change, negative = inhibition, usual class: inhibitors; 310,000 tested, 5.9% active
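Growth was read as firefly luciferase luminescence after a 48 h, 37 C, 5% CO2 exposure of compounds to reporter-bearing P. falciparum cultures (0.1% parasitemia, 2% hematocrit final) in Albumax-supplemented RPMI 1640.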
Vaccinia Venus – inhibitors of vaccinia virus (Venus reporter); Vaccinia virus Venus reporter expression, fluorescence; Potency, µM (series often up to 36.5 µM), for the others: at the highest dose activity change, negative = inhibition, actives largely listed as inhibitors; 330,000 tested, 0.46% active; AID 720580; calls by dose curve; tested in A549 cells; also: nearly all actives have a fitted effect of over 30% in size
Pf growth 96h – P. falciparum growth inhibition at 96 hours; P. falciparum luciferase reporter growth, 96 h; 320,000 tested, 6.9% active; Potency, µM (highest dose often 28.7 µM), without a hit: top-dose activity change, negative = inhibition, hits mostly inhibitors
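Cell-based qHTS: luciferase-tagged P. falciparum in erythrocytes (2% hematocrit, 0.05% parasitemia final) incubated with compounds for 96 hours, 37 C, 5% CO2; luciferase detection reagent then added and luminescence measured.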
VACV mCherry inh – inhibitors of vaccinia virus infection (mCherry reporter signal) | Vaccinia virus mCherry reporter infection, fluorescence | Potency, µM (titrated, usually from 36.5 µM), without a hit: at the top dose activity change, negative = inhibition, most hits filed as inhibitors | 310,000 tested, 0.63% active; calls by dose curve; tested in A549 cells; also: nearly all actives have a fitted effect of over 35% in size
AMA1 RON2 block – disrupts binding of P. falciparum AMA1 to RON2. AlphaScreen AMA1-biotinylated RON2 peptide binding. Potency, µM (series often up to 58.2 µM), for the others: at the top dose activity change, negative = inhibition, usual class: inhibitors. 360,000 tested, 0.2% active. AID 720542;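 also: 0% = vehicle wells and -100% = peptide control; nearly all actives have a fitted effect of over 45% in size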
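AMA1 (3D7) with his tag at 25 nM final met compounds first, then biotinylated RON2 peptide at 25 nM; detection used donor plus acceptor beads, 10 µg/mL apiece, read by AlphaScreen after 30 min at room temperature.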
* = called active by the depositor; i = inactive; ? = inconclusive; nt = no result shown; [ ] = remark or other dose. Shown are actives, neighbours in structure and some others; about 8.7% of the full set was active somewhere. Unless noted, calls follow the shape of the dose curve; as a rule, active = well fitted curve in the direction sought with a large enough effect; inconclusive = small, poorly fitted or top-dose-only effect, or another doubt; inactive = no such curve, though single readings can be large; an effect the other way counts as inactive or inconclusive. Unless noted, % is scaled to controls: 0 for no effect and ±100 for the full control effect; potency is read from the fitted curve at half-maximal effect.

SMILES	Pf growth 48h	Vaccinia Venus	Pf growth 96h	VACV mCherry inh	AMA1 RON2 block
O=C(NCCN1CCN(C(=O)c2ccc(F)cc2)CC1)c1ccc(F)cc1	3.5%	-5.6%	11.7µM*	-12.6%	-2.5%
O=C(CSCc1ccc([N+](=O)[O-])cc1)Nc1ccccc1C(=O)O	1.7%	-8.2%	9.28µM*	-4.1%	15.1%
O=C(CS(=O)(=O)c1ccccc1)Nc1nc(-c2ccc(F)cc2)cs1	2.9%	nt	?	nt	-2.0%
COc1ccc(-c2ccc(C(=O)N3CCc4c(cnc(C)c4CNS(=O)(=O)N(C)C)C3)o2)cc1	nt	-6.9%	nt	-15.0%	nt
COc1ccc(CC2(CO)CCN(S(=O)(=O)N(C)C)CC2)cc1	24.8%	-11.9%	5.86µM*	-4.3%	4.1%
COc1ccc(-c2noc(-c3ccc(N4CCCC4)c([N+](=O)[O-])c3)n2)cc1	nt	-1.8%	nt	1.7%	nt
Cc1ccccc1Nc1nc(-c2sc(NC(=O)c3ccc([N+](=O)[O-])cc3)nc2C)cs1	?	nt	13.1µM*	nt	nt
CCN(CC)S(=O)(=O)c1ccc(C)c(NC(=S)NC2CCCCC2)c1	14.7µM*	-16.7%	?	-9.7%	-7.4%
N#CC1=C(N)CCC1	nt	-11.5%	nt	-17.0%	nt
CCN(CC)C(=O)[C@H]1C[C@H](CC(=O)NCC23CC4CC(CC(C4)C2)C3)C(=O)N2CCc3c([nH]c4cc(-c5ccco5)ccc34)[C@]12C	nt	11.2µM*	nt	?	-0.3%
CCOc1ccc(CNCc2c(C(=O)O)n(Cc3ccccc3C)c3cc(OC)ccc23)cc1OC	nt	-7.9%[7.34 µM]	nt	-11.2%[7.34 µM]	nt
CC(=O)c1c(C)[nH]c(C(=O)CSc2nnc(-c3cccs3)n2Cc2ccccc2)c1C	9.28µM*	nt	nt	nt	-9.9%
COC(=O)c1ccc(C(=O)OC)c(NC(=O)c2cnn3c(C(F)F)cc(-c4ccccc4)nc23)c1	nt	-6.7%	nt	0.3%	nt
Cc1ccc(NC(=O)CSc2nc3ccccc3c3nc(CCc4c(C)n[nH]c4C)nn23)c(C)c1	nt	-3.1%	nt	-8.2%	nt
C#CCOCCOCCOCCNc1nc(N2CCN(C(=O)[C@H](CCC(=O)O)n3cc(C(N)[C@H](C)CC)nn3)CC2)nc(N2CCN(C(=O)[C@H](Cc3ccc(O)cc3)n3cc(C(N)[C@H](C)CC)nn3)CC2)n1 (some centres undefined)	0.0%	-2.5%	7.1%	-11.2%	13.4%
CCCCCn1c(CN2CCN(C(=O)c3ccco3)CC2)nc2c1c(=O)n(C)c(=O)n2C	9.28µM*	-2.8%	?	-5.1%	4.3%
OC1CCN(c2c3c(nc4cc(-c5cccc(F)c5)nn24)CCCC3)CC1	9.28µM*	2.0%	18.8%	-6.8%	5.5%
CCC(=O)Nc1nnc(S(=O)(=O)N(C)Cc2ccc(Cl)cc2)s1	nt	-8.4%	nt	i	nt
CC(C)CCNC(=O)C1CCN(C(=O)N2CCOc3ccc(Cl)cc32)CC1	nt	-10.1%	nt	-14.5%	nt
Cc1ccc(C2CC(=O)N3CN(c4ccc(Br)cc4)CSC3=C2C#N)o1 (centres undefined)	nt	nt	4.65µM*	nt	10.6%
COc1ccc(C(=O)/C=C2/c3ccccc3CC(C)(C)N2C)cc1OC	-4.3%	-19.1%	11.7µM*	-14.4%	1.6%
COc1ccc(-n2nc3c(c2NC(=O)C(C)Cl)CSC3)cc1 (centres undefined)	-4.1%	nt	-18.1%	nt	5.2%
O=C(N/N=C/c1nn(-c2ccccc2)cc1-c1ccc(Cl)cc1)c1ccncc1	2.08µM*	nt	?	nt	nt
O=[N+]([O-])c1ccc(Sc2ccncn2)c([N+](=O)[O-])c1	nt	?	nt	-26.8%	-24.4%
Cc1cccn2c(=O)c3c(nc12)N1CCC(Cc2ccccc2)CC1C1(C3)C(=O)N(C)C(=O)N(C)C1=O (centres undefined)	?	nt	?	nt	0.9%
O=C(CCCC(=O)c1ccccc1)Nc1ccc(O)cc1	-14.8%	nt	10.4µM*	nt	0.0%
COc1ccccc1NC(=O)Cn1c(=O)n(CCCCCC(=O)NCc2ccccc2)c(=O)c2sccc21	nt	1.4%	nt	-14.0%	nt
O=C(c1ccccc1)c1ccc2nc(N3CCN(c4ccccc4)CC3)c3nncn3c2c1	nt	-22.2%	nt	?	nt
O=C(N/N=C/c1cc(Br)ccc1O)c1ccncc1	2.62µM*	-24.4%	1.65µM*	?	-76.7%
Cc1nc(SC(C)C(=O)NC2CCCCC2C)c2c(C)c(C)sc2n1 (centres undefined)	7.6%	nt	14.7µM*	nt	3.8%

From PubChem
